Screens deposited in PubChem by National Center for Advancing Translational Sciences (NCATS).
In the library only some 19% were active in any assay of this set; here they are far more common.
HT1080 IDH1KD tx – qHTS for induction of synthetic lethality in tumor cells producing 2HG: qHTS for the HT-1080-IDH1KD cell line; HT-1080 IDH1 knockdown viability, ATP luminescence, 48 h; Potency, µM (doses to about 46.1 µM), usual class: cytotoxic; 2% of 360,000 active; AID 686971, 2013
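Assay cells: HT-1080 with IDH1 knockdown, 750 per well, RPMI/5% FBS. Exposure: 48 h at 37 °C following 2 h pre-incubation. Read: CellTiter-Glo luminescence; fitted concentration-response, curve class assigned.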
HT1080NT lethal – qHTS for induction of synthetic lethality in tumor cells producing 2HG: qHTS for the HT-1080-NT fibrosarcoma cell line; HT-1080-NT fibrosarcoma viability, CellTiter-Glo ATP luminescence, 48 h; Potency, µM (series often up to 46.1 µM), hits mostly cytotoxic; 1.6% of 360,000 active;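 further: NT is the 2HG producing partner of a matched IDH1 knockdown line; nearly all actives have a fitted effect of over 55% in size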
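Viability of the 2HG-overproducing fibrosarcoma line after 48 hours of compound exposure at 37 degrees C was determined by luminescence with CellTiter-Glo, and concentration-effect curves were then fitted and categorized.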
TDP1 cell noCPT – qHTS for Inhibitors of human tyrosyl-DNA phosphodiesterase 1 (TDP1): qHTS in cells in absence of CPT. DT40 Tdp1-/- hTDP1 cells, no CPT, ATP luminescence, 48 h. Potency, µM (top dose mostly 46.2 µM), actives largely listed as inhibitors. AID 686978, 2013. 15% of 420,000 active; further: nearly all actives have a fitted effect of over 55% in size
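Luminescent ATP content (CellTiter-Glo) served as the growth readout. Knockout chicken DT40 cells expressing human TDP1 were exposed to compounds without camptothecin for a minimum 48 hr at 37 °C.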
TDP1 cell CPT – qHTS for Inhibitors of human tyrosyl-DNA phosphodiesterase 1 (TDP1): qHTS in cells in presence of CPT; Potency, µM (highest dose often 46.2 µM), hits mostly inhibitors; chicken DT40 Tdp1-/-;hTDP1 cells + 20 nM CPT, ATP luminescence, 48 h; AID 686979, 2013; 12% of 420,000 active; further: nearly all actives have a fitted effect of over 55% in size
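Chicken DT40 Tdp1-/- cells stably complemented with human TDP1 were seeded at 400 cells/well in medium containing 20 nM camptothecin, exposed to pin-transferred compounds, and grown at 37 °C for at least 48 hr. Viability was read as ATP luminescence.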
IL-1B inflam inh – qHTS for Inhibitors of Inflammasome Signaling: IL-1-beta AlphaLISA Primary Screen | THP-1 LPS/ATP IL-1B secretion, AlphaLISA, 16 h; active compounds read low | activity change, % at 57.5 µM | 4.7% of 360,000 active | AID 743279, 2014; in the data active means activity change below about -50%; inconclusive means mostly about -30% to -49%
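THP-1 cells pretreated 1 hr with compounds (up to 57.5 uM final), then stimulated with LPS (250 ng/mL final) plus ATP (1.25 mM final); secreted IL-1B measured by AlphaLISA after 16 hr, decreased signal indicating inhibition.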
Large screens that a line does not name were inactive. Unless noted, the call rests on the fitted dose curve; in most records, active means well fitted curve in the direction sought with a large enough effect; inconclusive means small, poorly fitted or top-dose-only effect, or another doubt; inactive means no such curve, though single readings can be large; an effect the other way counts as inactive or inconclusive.

COc1cccc(Nc2nc(C(N)CC(C)C)cs2)n1 (stereo not drawn)	HT1080 IDH1KD tx 16µM, HT1080NT lethal inconclusive, TDP1 cell noCPT inconclusive, TDP1 cell CPT 16µM, IL-1B inflam inh inconclusive
Cc1c(C(=O)Nc2cccc(Cl)c2)oc2ccc(S(=O)(=O)N(C)C3CCCCC3)cc12	TDP1 cell noCPT 21µM, TDP1 cell CPT inconclusive (no result: HT1080 IDH1KD tx, HT1080NT lethal, IL-1B inflam inh)
COc1ccc(CCNC(=O)CN(c2ccc(OC)c(OC)c2)S(=O)(=O)c2ccc(C)cc2)cc1	none
Cc1ccc2ncnc(NCCC(=O)O)c2c1	TDP1 cell CPT inconclusive
O=C(OCc1ccccc1)N1CCC2CC1c1cc(N3CCN(C(=S)NCCc4ccccc4)CC3)ccc12 (stereo not drawn)	TDP1 cell noCPT inconclusive, TDP1 cell CPT inconclusive
O=S(=O)(Nc1ccc(C(O)(C(F)(F)F)C(F)(F)F)cc1)c1ccc(Cl)c2nonc12	HT1080 IDH1KD tx 15µM, HT1080NT lethal 21µM, TDP1 cell noCPT 15µM, TDP1 cell CPT 13µM, IL-1B inflam inh -114
Cc1nn(-c2ccccc2)c(Cl)c1/C=N/NC(=O)c1ccco1	none
CCC(C(=O)NC1CCCCC1)n1c(SCc2cccc(C)c2)nc2ccncc21 (stereo not drawn)	TDP1 cell noCPT inconclusive, TDP1 cell CPT 26µM
O=C(O)C(C(=O)/C=C/c1ccco1)=C1SCCS1	TDP1 cell noCPT inconclusive
Cc1ccc(CC(NC(=O)c2ccc(C)cc2)C(=O)O)cc1 (stereo not drawn)	none
CC(C)Oc1cccc(C(=O)C2CCCN(C(=O)c3noc4c3CCCC4)C2)c1 (stereo not drawn)	TDP1 cell noCPT 20.6µM, TDP1 cell CPT 18.4µM
COc1ccc(Cl)cc1NC(=O)c1cc(-c2cc(C)ccc2O)n[nH]1	TDP1 cell noCPT inconclusive, TDP1 cell CPT inconclusive
CCOC(=O)C1=C(CSc2nc3c(cc2C#N)CCC3)OC(N)=C(C#N)C1c1ccccc1 (stereo not drawn)	HT1080 IDH1KD tx inconclusive, HT1080NT lethal inconclusive, TDP1 cell noCPT inconclusive, TDP1 cell CPT 29µM
CC1(C(=O)NS(=O)(=O)Cc2cccc(Cl)c2)CCN1C(=O)C1(c2ccc(Cl)cc2)CCC1 (stereo not drawn)	none
COc1cc(/C=C(\C#N)C(=O)Nc2cccc(C(=O)O)c2)ccc1OCc1ccc(F)cc1	none
Cc1ccc2c(c1)N(C(=O)CCC(=O)N1CCN(c3ccccn3)CC1)CC(C)O2 (stereo not drawn)	TDP1 cell noCPT inconclusive, TDP1 cell CPT inconclusive
CC(Sc1nc(-c2ccccc2)cc(C(F)(F)F)n1)C(=O)NCCN1CCOCC1 (stereo not drawn)	none
Cc1ccsc1C1C(C(=O)O)c2ccccc2C(=O)N1C (stereo not drawn)	none
CCC(C)NC(=O)C1CCN(C(=O)c2cc3sccc3n2Cc2ccc(Cl)cc2)CC1 (stereo not drawn)	TDP1 cell noCPT 2.1µM, TDP1 cell CPT 3.7µM (no result: HT1080 IDH1KD tx, HT1080NT lethal, IL-1B inflam inh)
CC(C)(C)c1ccc(CSc2nc(N)cc(=O)[nH]2)cc1	HT1080 IDH1KD tx inconclusive, HT1080NT lethal inconclusive, TDP1 cell noCPT 18µM, TDP1 cell CPT 23µM
CN1C(=O)[C@H]2[C@@H](c3ccc(C(F)(F)F)cc3)N[C@]3(CCCN(CC4CCCCC4)C3=O)[C@H]2C1=O	TDP1 cell noCPT 10.3µM, TDP1 cell CPT 20.6µM
O=C(N/N=C/c1ccc(OCc2ccccc2)cc1)c1ccco1	TDP1 cell noCPT inconclusive, TDP1 cell CPT inconclusive
Cc1ccc(NS(=O)(=O)c2ccc(OCC(=O)Nc3cccc([N+](=O)[O-])c3)c(C)c2)cc1	HT1080 IDH1KD tx 13µM, HT1080NT lethal inconclusive, TDP1 cell noCPT inconclusive, TDP1 cell CPT inconclusive, IL-1B inflam inh inconclusive
N#CCCn1c(=O)c(-c2ccccc2)nc2cnc(OCc3ccccc3)nc21	TDP1 cell noCPT inconclusive (no result: HT1080 IDH1KD tx, HT1080NT lethal, IL-1B inflam inh)
COc1cccc(C(=O)Nc2nnc(S(=O)(=O)N(C)Cc3ccccc3)s2)c1	TDP1 cell CPT inconclusive
COc1ccc(S(=O)(=O)N2CCC(C(=O)N[C@@H](C)C(=O)NC3CCCC3)CC2)cc1	TDP1 cell noCPT inconclusive, TDP1 cell CPT 16µM
CN1C(=O)/C(=C/c2ccc(OCc3ccc(F)cc3)cc2)NC1=S	TDP1 cell noCPT inconclusive
CCn1cc(C(=O)NCC(C)C)c(=O)c2cc(F)c(N3CCN(C(=O)c4ccco4)CC3)cc21	TDP1 cell noCPT 21µM, TDP1 cell CPT inconclusive
